The values that follow come from PubChem BioAssay (NCI).

Among the test systems are NCI-H23 lung; NCI-H226 lung; NCI-H322M lung; HOP-62 NSCLC; NCI-H460 lung; HOP-92 NSCLC; NCI-H522 lung; A549/ATCC NSCLC; 786-0 renal; COLO 205 colon.
Assay in all cases: NCI-60 one-dose screen, 48 h (100 = growth as untreated, 0 = no growth, -100 = all killed)
Conditions in all cases: 10 µM unless noted

“And” between values parts separate entries of the source, which are not always exact repeats. Equal entries are not always repeated. Compounds without any hit were thinned out: in the full panel of roughly 83,000, 20% have a hit.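 Activity criterion: percent growth below 10, measured after cells in 96-well plates were exposed to a single compound concentration for 48 hours.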 The source made the active and inactive calls.

In the case of `C[C@@H]1CC[C@@H]2[C@@H]1[C@H](OC(=O)/C=C/c1ccccc1)[C@]1(c3ccccc3)C[C@@H](NC(=O)CO)[C@@]2(C)O1`, the growth with NCI-H23 lung is 97.7% (inactive); in the assay with NCI-H226 lung, 88.8% (inactive); in the assay on NCI-H322M lung, 98.2% (inactive); with HOP-62 NSCLC it was 96.8% (inactive); with NCI-H460 lung it was 105% (inactive); with HOP-92 NSCLC, 65.5% (inactive). The growth was 82.3% (inactive) in the assay with NCI-H522 lung, 95% (inactive) with A549/ATCC NSCLC, 101% (inactive) in the assay on 786-0 renal and 99.7% (inactive) with COLO 205 colon.
On to `COc1ccccc1/C=C/C(=O)/C=C/c1ccccc1OC`, for which the growth was -26% (active) and 24.7% (inactive) in the assay with NCI-H23 lung; -30.6% (active) in the assay on NCI-H226 lung; 30.6% (inactive) and 38.9% (inactive) with NCI-H322M lung; -22.7% (active) and -19.7% (active) with HOP-62 NSCLC; 2.27% (active) and -3.65% (active) with NCI-H460 lung; -10.9% (active) and 33.9% (inactive) in the assay on HOP-92 NSCLC. Moreover, the growth in the assay on NCI-H522 lung is -84.5% (active) and -58.5% (active); with A549/ATCC NSCLC, -13.8% (active) and -7.39% (active); with 786-0 renal, -56.9% (active) and -47.8% (active); with COLO 205 colon, -73.7% (active) and -57.9% (active).
Regarding `Clc1ccc2c(NCCN3CCN(c4ccnc(N5CCCC5)n4)CC3)ccnc2c1`, the growth with NCI-H23 lung is 56.8% (inactive); with NCI-H226 lung, 80.3% (inactive); with NCI-H322M lung it was 44.3% (inactive); in the assay with HOP-62 NSCLC, 77.3% (inactive); in the assay with NCI-H460 lung, 16.7% (inactive); in the assay on HOP-92 NSCLC it was 23.3% (inactive). Also, the growth is 45% (inactive) in the assay on NCI-H522 lung, 24.6% (inactive) with A549/ATCC NSCLC, 29.4% (inactive) in the assay on 786-0 renal and -46.5% (active) with COLO 205 colon.
Turning to `O=C1N=c2ccccc2=C1c1sc(=S)n(C2CC(=O)N(c3ccc(Cl)cc3)C2=O)c1O` (stereo not given), the growth in the assay with NCI-H23 lung is 99.2% (inactive); in the assay with NCI-H226 lung it was 92% (inactive); in the assay on NCI-H322M lung it was 104% (inactive); with HOP-62 NSCLC, 93.2% (inactive); in the assay with NCI-H460 lung it was 102% (inactive); in the assay with HOP-92 NSCLC, 98.6% (inactive). The growth with NCI-H522 lung was 97.1% (inactive); in the assay with A549/ATCC NSCLC, 107% (inactive); in the assay with 786-0 renal, 102% (inactive); with COLO 205 colon, 118% (inactive).
For `COC(=O)/C=C1/SC(N2N=C(c3cccs3)CC2c2ccc(F)cc2)=NC1=O` (stereo not given), the growth is 82.2% (inactive) with NCI-H23 lung; 84% (inactive) with NCI-H226 lung; 93% (inactive) with NCI-H322M lung; 85.2% (inactive) in the assay on HOP-62 NSCLC; 24.4% (inactive) in the assay with NCI-H460 lung; 77.1% (inactive) in the assay on HOP-92 NSCLC. In addition, the growth in the assay on NCI-H522 lung was 24.3% (inactive); in the assay with A549/ATCC NSCLC it was 90.7% (inactive); with 786-0 renal, 85.3% (inactive); with COLO 205 colon, 21.8% (inactive).
On to `COc1ccc(/C(C)=C(\c2ccc(OCCN3CCOCC3)cc2)c2ccc(OC(=O)C3CCCCC3)cc2)cc1`, for which the growth is 101% (inactive) in the assay on NCI-H23 lung; 113% (inactive) in the assay on NCI-H226 lung; 99.5% (inactive) in the assay with NCI-H322M lung; 108% (inactive) with HOP-62 NSCLC; 107% (inactive) in the assay with NCI-H460 lung; 109% (inactive) with HOP-92 NSCLC. Also, the growth with NCI-H522 lung was 104% (inactive); in the assay with A549/ATCC NSCLC it was 106% (inactive); in the assay on 786-0 renal it was 104% (inactive); in the assay on COLO 205 colon, 110% (inactive).
Regarding `Nc1nc(N)c2c(n1)NC(c1cccc(Nc3ccnc4cc(C(F)(F)F)ccc34)c1)CC(c1ccc(F)cc1)=N2` (stereo not given), the growth in the assay with NCI-H23 lung is 70.4% (inactive); in the assay with NCI-H226 lung it was 80% (inactive); with NCI-H322M lung, 86.4% (inactive); with HOP-62 NSCLC, 48.7% (inactive); with NCI-H460 lung it was 18% (inactive); in the assay with HOP-92 NSCLC it was 31.6% (inactive). Besides, the growth with NCI-H522 lung was 48.2% (inactive); with A549/ATCC NSCLC, 40.1% (inactive); with 786-0 renal it was 60.4% (inactive); in the assay with COLO 205 colon, 29.1% (inactive).
Take `C=CCOc1ccc(/C=C2\SC(=S)N(CCc3ccc(O)cc3)C2=O)cc1`: the growth in the assay with NCI-H23 lung was 104% (inactive); in the assay on NCI-H226 lung, 91.6% (inactive); in the assay with NCI-H322M lung, 95.2% (inactive); with HOP-62 NSCLC, 106% (inactive); in the assay on NCI-H460 lung, 97.4% (inactive); with HOP-92 NSCLC it was -2.76% (active). The growth in the assay with NCI-H522 lung was 11% (inactive); in the assay with A549/ATCC NSCLC it was 88.8% (inactive); in the assay on 786-0 renal, 100% (inactive); in the assay with COLO 205 colon it was 114% (inactive).
For the molecule `Cn1cc(-c2nc3c(F)cc4[nH]ncc4c3c3c2CCCC3)c(C(F)F)n1`, the growth was 66.9% (inactive) in the assay with NCI-H23 lung; 62.2% (inactive) in the assay with NCI-H226 lung; 66.2% (inactive) with NCI-H322M lung; 57.3% (inactive) with HOP-62 NSCLC; 62.3% (inactive) in the assay with NCI-H460 lung; 8.14% (active) in the assay on HOP-92 NSCLC. The growth was 26.9% (inactive) with NCI-H522 lung, 58.1% (inactive) in the assay on A549/ATCC NSCLC, 63.9% (inactive) with 786-0 renal and 89.4% (inactive) with COLO 205 colon.
For `Cc1ccc(S(=O)(=O)Nc2cc(Sc3ccccc3)c(O)c3ccccc23)cc1`, the growth is 58% (inactive) in the assay with NCI-H23 lung; 96% (inactive) with NCI-H226 lung; 102% (inactive) with NCI-H322M lung; 112% (inactive) in the assay on HOP-62 NSCLC; 105% (inactive) with NCI-H460 lung; 18.2% (inactive) with HOP-92 NSCLC. Further, the growth is 81% (inactive) in the assay with NCI-H522 lung, 90.3% (inactive) in the assay on A549/ATCC NSCLC, 104% (inactive) with 786-0 renal and 108% (inactive) in the assay on COLO 205 colon.
For `CCCCC(NC(=O)CN1C(=O)/C(=C/C(C)=C/c2ccccc2)SC1=S)C(=O)O` (stereo not given), the growth with NCI-H23 lung was 94.8% (inactive); in the assay on NCI-H226 lung, 93.9% (inactive); in the assay on NCI-H322M lung, 103% (inactive); with HOP-62 NSCLC, 93% (inactive); in the assay with NCI-H460 lung it was 102% (inactive); with HOP-92 NSCLC, 62.8% (inactive). The growth in the assay on NCI-H522 lung is 93.8% (inactive); in the assay on A549/ATCC NSCLC, 98.5% (inactive); in the assay with 786-0 renal, 104% (inactive); in the assay with COLO 205 colon, 119% (inactive).
For the molecule `CC1=CC=C(NC(=O)/C=C/c2ccccc2)CC1Nc1nccc(-c2cccnc2)n1` (stereo not given), the growth in the assay on NCI-H23 lung is 69% (inactive); in the assay on NCI-H226 lung it was 66% (inactive); with NCI-H322M lung, 67.2% (inactive); in the assay with HOP-62 NSCLC, 54.8% (inactive); in the assay on NCI-H460 lung it was 66.9% (inactive); with HOP-92 NSCLC it was 60.3% (inactive). Also, the growth was 69% (inactive) in the assay with NCI-H522 lung, 42.4% (inactive) in the assay with A549/ATCC NSCLC, 15.9% (inactive) in the assay on 786-0 renal and 26.7% (inactive) in the assay on COLO 205 colon.
For the molecule `O=C(CCCCCCCCC(=O)N/N=C\c1ccccc1O)N/N=C\c1ccccc1O`, the growth is 39.9% (inactive) in the assay with NCI-H23 lung; -5.86% (active) with NCI-H226 lung; 19.5% (inactive) in the assay with NCI-H322M lung; 0.588% (active) with HOP-62 NSCLC; -11.3% (active) in the assay on NCI-H460 lung; 41.9% (inactive) in the assay on HOP-92 NSCLC. The growth with NCI-H522 lung is 34.3% (inactive); with A549/ATCC NSCLC it was 17.1% (inactive); in the assay with 786-0 renal, 3.41% (active); in the assay on COLO 205 colon, 43.1% (inactive).
